The sample as a whole holds a higher share of hits than the screen did.
mcGAS RapidFire – inhibitors of mouse cGAS. recombinant mouse cGAS, cGAMP by RapidFire MS. inhibition, % at 12.5 µM. actives 0.18% (n = 130,000);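 active = inhibition of cGAS enzyme activity at or above 60%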;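 also: enzyme stimulated by 45 bp dsDNA with ATP and GTP substrates; cGAMP share of summed cGAMP plus half ATP and half GTP signals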
Starred values were filed as active, the others as inactive.

SMILES	mcGAS RapidFire
Cn1cc(C(=O)N(Cc2ccccc2)[C@@H]2CCCC[C@H]2O)ccc1=O	-10
O=C(OC[C@H]1O[C@H](OC(=O)c2cc(O)c(O)c(OC(=O)c3cc(O)c(O)c(O)c3)c2)[C@H](OC(=O)c2cc(O)c(O)c(OC(=O)c3cc(O)c(O)c(O)c3)c2)[C@@H](OC(=O)c2cc(O)c(O)c(OC(=O)c3cc(O)c(O)c(O)c3)c2)[C@@H]1OC(=O)c1cc(O)c(O)c(OC(=O)c2cc(O)c(O)c(O)c2)c1)c1cc(O)c(O)c(OC(=O)c2cc(O)c(O)c(O)c2)c1	96*
CCc1nn2c(N)c(C=C3C=CC(=O)C=C3)c(=O)nc2s1	89*
O=C1CCN(C(=O)CC2C(=O)NCCN2Cc2cccc(F)c2F)CCN1 (stereo not drawn)	-16
CN(C)P(=NC(=S)N1CCOCC1)(N(C)C)C12CC3CC(CC(C3)C1)C2	-1
CC(C)(C)CC(=O)Nc1ccc(Cl)c([N+](=O)[O-])c1	-10
CNC(=O)C1CCCN(C(=O)c2oc3c(C)cccc3c2C)C1 (stereo not drawn)	-6
COc1cc(-c2cccc(C(=O)O)c2)ccc1NC(C)=O	-32
COc1ccc(C2c3sc(=O)[nH]c3SC3C(=O)NC(=O)C32)cc1 (stereo not drawn)	-2
CC12CC(NC(=O)N1c1cc(F)ccc1F)c1ccccc1O2 (stereo not drawn)	-2
CC(C)(C)c1ccc(OCNC(=O)c2cncc(Br)c2)cc1	-2
COc1cccc(-c2ccc3c(c2)N(Cc2ccc4c(c2)OCO4)C(=O)C(C)S3)c1 (stereo not drawn)	-12
COc1cc([N+](=O)[O-])ccc1N=Cc1nc(-c2ccccc2F)oc1O	-11
CCOC(=O)c1cc(C(=O)OCC)c2c(C)cc(C)cc(C)c1-2	88*
COc1ccc(C(C)NCC(O)COc2ccc(Cl)cc2Cl)cc1F (stereo not drawn)	-8
CC(NS(=O)(=O)Cc1ccccc1)c1cccc(N2CCCS2(=O)=O)c1 (stereo not drawn)	6
Cc1[nH]n(-c2ccccc2)c(=O)c1C1(C(F)(F)F)NC(=O)N(C)C1=O (stereo not drawn)	4

Screening results: PubChem, Fisher Drug Discovery Resource Center
